The record followed here is PubChem BioAssay.

The structures appear in SMILES notation. Unmarked numbers belong to inactive results.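 The calls were made as follows: active = compounds whose cell count with miR-34 switched on is under 0.7 times the count with it off; inactive = the rest.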 Square brackets hold non-standard residues; d marks the D form. Peptide text beside a SMILES is read from it. * marks the point of attachment. Phe(ol) = N[C@H](CO)Cc1ccccc1; Nle = CCCC[C@H](N)C(=O)O; Cbz = O=C(OCc1ccccc1)*; Boc = CC(C)(C)OC(=O)*; Aib = CC(C)(N)C(=O)O

This assay in a line: viability loss with induced miR-34 in A549 – imaging, A549 dox-inducible miR-34, nuclei and caspase counts, primary screen (AID 1347080). Also: test concentration not given here. Particulars: A549 miR-34 inducible, Hoechst nuclei count, 48 h; hits give low values; cell number ratio, induced over uninduced.
Regarding `CCCCCCCC/C=C\CCCCCCCC(=O)OC[C@H](CO)OC(=O)CCCCCCC/C=C\CCCCCCCC`, the fold change was 1.03.

On to `NC(=NCc1ccc(Cl)cc1Cl)NC(=O)c1nc(Cl)c(N)nc1N`, for which the fold change was 1.01.

As for `CN([C@@H](Cc1ccc(OS(=O)(=O)c2cccc3cnccc23)cc1)C(=O)N1CCN(c2ccccc2)CC1)S(=O)(=O)c1cccc2cnccc12`, the fold change was 0.962.

As to `CCCC[C@@H](C=O)NC(=O)[C@H](CC(C)C)NC(=O)[C@H](CC(C)C)NC(C)=O` (Ac-Leu-Leu-[Nle]-aldehyde), the fold change is 0.909.

With `CCC(C)[C@H](NS(=O)(=O)c1cccc2ccccc12)C(=O)N[C@H](C=O)Cc1c[nH]c2ccccc12` (some centres undefined), the fold change is 0.877.

On to `CC(C)[C@@H]1NC(=O)[C@H](Cc2ccccc2)NC(=O)[C@@H](CC(=O)O)NC(=O)CNC(=O)[C@H](CCCN=C(N)N)NC1=O`, for which the fold change was 1.03.

Turning to `CSCC[C@H](NC(=O)[C@H](Cc1ccccc1)NC[C@@H](NC[C@@H](N)CS)C(C)C)C(=O)O`, the fold change was 0.931.

With `CCCCCCCCCC(=O)OC[C@H](CO)OC(=O)CCCCCCCCC`, the fold change was 0.939.

Take `CCC(C)[C@@H](CO[C@@H](Cc1ccccc1)C(=O)N[C@@H](CCS(C)(=O)=O)C(=O)OC(C)C)NC[C@@H](N)CS` (some centres undefined): the fold change was 0.946.

For the compound `CCCCC[C@@H](O)/C=C/[C@H]1[C@H](C/C=C\CCCC(=O)O)C(=O)C[C@@H]1O`, the fold change is 0.916.

`CCCCC[C@@H](O)/C=C/[C@H]1[C@H](C/C=C\CCCC(=O)O)[C@H](O)C[C@@H]1O`: the fold change was 1.15.

For the compound `CC1(C)Oc2ccc(C#N)cc2[C@@H](OC2=CC(=O)CC2)[C@@H]1O`, the fold change is 0.927.

As for `CC[C@H]1[C@@H]2C=C[C@@H]3[C@H]4C/C=C\C(=O)NCCC[C@@H]5NC(=O)C(=C5O)C(=O)CC[C@@H]4C[C@@H]3[C@H]2C[C@H]1C`, the fold change is 1.96.

Turning to `CCCCC/C=C\C\C=C/C=C/C=C/[C@@H](SC[C@H](N)C(=O)NCC(=O)O)[C@@H](O)CCCC(=O)O`, the fold change was 0.978.

With `CCCC[C@@H](C)/C=C(C)/C=C(\C)C(=O)NC1=C[C@@](O)(/C=C/C=C/C=C/C(=O)NC2=C(O)CCC2=O)[C@@H]2O[C@@H]2C1=O`, the fold change was 1.01.

Regarding `C=C[C@@]1(C)CC(=O)[C@]2(O)[C@@]3(C)[C@H](O)CCC(C)(C)[C@@H]3[C@H](O)[C@H](OC(C)=O)[C@@]2(C)O1`, the fold change is 0.854.

For `CCCCCCCCCCCCCCCCOC[C@H](CO)OC(C)=O`, the fold change is 0.961.

With `CC(C)[C@H](NC(=O)CNC(=O)OC(C)(C)C)C(=O)N[C@H](C=O)C(C)C` (Boc-Gly-Val-Val-aldehyde), the fold change was 0.895.

In the case of `c1ccc(CN(CCN(Cc2ccccn2)Cc2ccccn2)Cc2ccccn2)nc1`, the fold change is 0.775.

Turning to `C=CC1CN2CCC1C[C@@H]2[C@H](O)c1ccnc2ccc(OC)cc12` (some centres undefined), the fold change is 0.899.

For `CCCCCCCCCCCCCCCCCCc1ccc(C(=O)/C=C/C(=O)O)cc1`, the fold change is 0.918.

As to `CCCCC[C@H](O)CC(=O)CCc1ccc(O)c(OC)c1`, the fold change is 0.985.

On to `Nc1ncnc2c1nc(Br)n2C1O[C@H]2COP(=O)(O)O[C@@H]2[C@@H]1O` (some centres undefined), for which the fold change is 0.835.

Take `N#C/C(=C/c1ccc(O)c(O)c1)C(=O)OC/C=C/c1ccccc1`: the fold change is 1.11.

`CCCCC/C=C\C\C=C/C=C/C=C/[C@@H](SC[C@H](N)C(=O)O)[C@@H](O)CCCC(=O)O`: the fold change was 1.09.

For the compound `CC(=O)N[C@@H](CC(C)C)C(=O)N[C@@H](CC(C)C)C(=O)N[C@H](C=O)CCCN=C(N)N`, the fold change was 0.979.

Regarding `O=C[C@@H]1CCCN1C(=O)[C@@H]1CCCN1C(=O)OCc1ccccc1` (Cbz-Pro-Pro-aldehyde), the fold change was 0.854.

For the compound `CC(=O)OCOC(c1cc([N+](=O)[O-])ccc1Oc1ccc(Br)cc1)P(=O)(OCOC(C)=O)OCOC(C)=O` (centres undefined), the fold change was 1.27.

With `C[C@H]([C@H](C)N1CC(=O)NC(=O)C1)N1CC(=O)NC(=O)C1`, the fold change is 0.938.

As for `CCCCC/C=C\C/C=C\CCCCCCCC(=O)O[C@@H](CO)COC(=O)CCCCCCCCCCCCCCCCC`, the fold change is 0.999.

`CC12C=CC(=O)C=C1CCC1C2=CCC2(C)C1CC[C@@H]2C(=O)CN1CCN(c2cc(N3CCCC3)nc(N3CCCC3)n2)CC1` (some centres undefined): the fold change is 0.969.

For the compound `CCCCCCCCCCCCCCCCOC[C@H](CO)OC`, the fold change was 0.866.

As for `COC(=O)/C=C/c1ccc(C(=O)NCC(=O)N[C@@H](CCC(=O)OC)C(=O)N[C@@H](CC(C)C)C(N)=O)cc1`, the fold change was 0.902.

For the compound `NC1=NC2C(N=C(Br)N2C2O[C@H]3COP(=O)(O)O[C@@H]3[C@@H]2O)C(=O)N1` (some centres undefined), the fold change was 0.962.

On to `Nc1cc(N2CCCCC2)nc(N)[n+]1OS(=O)(=O)[O-]`, for which the fold change is 0.999.

As to `Clc1ccc2ncnc(NCc3ccc4c(c3)OCO4)c2c1`, the fold change was 0.968.

`COC(=O)CNC(=O)C(=O)OC`: the fold change was 0.976.

Turning to `CC(=O)NC(C)(C)C(=O)N1CCC[C@H]1C(=O)NC(C)(C)C(=O)N[C@@H](C)C(=O)NC(C)(C)C(=O)N[C@@H](C)C(=O)N[C@@H](CCC(N)=O)C(=O)NC(C)(C)C(=O)N[C@H](C(=O)NC(C)(C)C(=O)NCC(=O)N[C@@H](CC(C)C)C(=O)NC(C)(C)C(=O)N1CCC[C@H]1C(=O)N[C@H](C(=O)NC(C)(C)C(=O)NC(C)(C)C(=O)N[C@@H](CCC(=O)O)C(=O)N[C@@H](CCC(N)=O)C(=O)N[C@H](CO)Cc1ccccc1)C(C)C)C(C)C` (Ac-[Aib]P[Aib]A[Aib]AQ[Aib]V[Aib]GL[Aib]PV[Aib][Aib]EQ[Phe(ol)]), the fold change is 1.08.

Consider `CC(C)C[C@@H](/C=C/S(C)(=O)=O)NC(=O)[C@H](CC(C)C)NC(=O)[C@H](CC(C)C)NC(=O)OCc1ccccc1`, for which the fold change was 0.878.
